Assay outcomes deposited in PubChem BioAssay by several laboratories.
NR2F2 inh: NR2F2 (human) inhibition, primary screen | P24468 | HEK293T NGFI-A luciferase reporter, luminescence | inhibition, % at 8.6 µM | actives 0.7% (n = 370,000) | AID 686940;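 active = inhibition above a per-plate cutoff, mean inhibition of test wells between control levels plus 3 SD, cut at about 38% in these data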;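 also: cells cotransfected with COUP-TFII expression vector driving the NGFI-A reporter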
LRH-1 inv ag: NR5A2 inverse agonism in reporter assay. AID 602396. inhibition, % at 3.6 µM. HEK293T StAR-luciferase reporter, LRH-1 transfected, 24 h. O00482. actives 0.13% (n = 360,000);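 active = inhibition above the mean inhibition of all tested compounds plus 3 SD, cut at about 73% in these data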
SRC1 inh: inhibits human SRC1 coactivator. actives 0.12% (n = 360,000). HEK293 GAL4-SRC1 luciferase reporter, luminescence. AID 588354. inhibition, % at 3.6 µM. Q15788;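 active = inhibition above the campaign mean plus 3 SD, with each screening campaign given its own cutoff, cut at about 60% in these data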
Gli-Sufu antag: blocks Gli-Sufu signaling in a luciferase reporter; inhibition, % at 5 µM; Sufu-KO-LIGHT fibroblasts, Gli luciferase reporter luminescence; AID 588413; actives 0.74% (n = 340,000);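 active = inhibition above about 55%, limit read from the data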
SRC2 inh: human SRC2 (NCOA2) inhibition. Q15596. HEK293 GAL4-SRC2 luciferase reporter, luminescence. inhibition, % at 9 µM. actives 0.17% (n = 370,000). AID 651957;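 active = inhibition above the mean inhibition of all tested compounds plus 3 SD, set per campaign, cut at about 52% in these data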
NCOA3 inh: human NCOA3 inhibition. Q9Y6Q9. HEK293 GAL4-SRC3 luciferase reporter, luminescence. inhibition, % at 3.6 µM. actives 0.17% (n = 360,000). AID 588352;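 active = inhibition above a per-campaign cutoff, the mean of all compounds plus 3 SD, cut at about 60% in these data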;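 also: higher means less SRC3-driven luciferase light from the GAL4 reporter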
Gal4-VP16 ctr: counter-screen for COUP-TFII antagonists: inhibitors of VP16; actives 25% (n = 2,500); AID 687007; inhibition, % at 8.5 µM; HEK293 Gal4-VP16 luciferase reporter, luminescence; shares compounds with NR2F2 inh; in the data active = inhibition above about 13%
COUP-TFII conf: confirmation of human COUP-TFII (NR2F2) inhibitors; inhibition, % at 8.5 µM; actives 45% (n = 2,500); HEK293 NGFI-A luciferase reporter, luminescence; AID 687008; shares compounds with NR2F2 inh;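 active = mean inhibition over three repeats above a set limit taken from the earlier primary screen, cut at about 38% in these data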
Each line names hits and unclear results; the compound was inactive in the other large screens (follow-up assays come after a bar, where shown). Compounds with a hit are over-represented: about 1.3% of the library has one in this group of screens.

COc1ccc(-c2coc3c(C(=O)NCc4ccc(OC)c(OC)c4)cccc23)c(C)c1	NR2F2 inh 79 (no result: Gli-Sufu antag) | Gal4-VP16 ctr inactive | COUP-TFII conf 69
CCCCNC(=O)C1CCCN1C(=O)NCc1ccccc1OC (centres undefined)	none (no result: LRH-1 inv ag, SRC1 inh, Gli-Sufu antag, NCOA3 inh)
COc1ccc(C)cc1NCc1cccc(OC)c1OC	none
Cn1cnnc1Sc1nc([N+](=O)[O-])nn1C	none
NC(=O)c1cc([N+](=O)[O-])ccc1NCc1ccc(N)cc1	NR2F2 inh 52, SRC2 inh 73 | Gal4-VP16 ctr 64 | COUP-TFII conf 50
O=C(CN1CCN(Cc2ccc(Cl)cc2)C1=O)NCCCN1CCN(c2ccc(F)cc2)CC1	NR2F2 inh 56 | Gal4-VP16 ctr inactive | COUP-TFII conf inactive
CCC1Sc2ccc(S(=O)(=O)Nc3ccc(OC)c(OC)c3)cc2NC1=O (centres undefined)	NR2F2 inh 52 | Gal4-VP16 ctr inactive | COUP-TFII conf inactive
Cc1c(C(C)NC(=O)c2cc(COc3cccc4cnccc34)on2)cnn1C (centres undefined)	NR2F2 inh 56 | Gal4-VP16 ctr inactive | COUP-TFII conf 42
COc1cccc(-c2nnc(SCc3cc(C)ccc3C)n2Cc2ccco2)c1	NR2F2 inh 41 (no result: LRH-1 inv ag, SRC1 inh, Gli-Sufu antag, NCOA3 inh) | Gal4-VP16 ctr inactive | COUP-TFII conf inactive
c1ccc(-c2c[nH]c3cccc(-c4cc5ccccc5o4)c23)cc1	none (no result: LRH-1 inv ag, SRC1 inh, Gli-Sufu antag, NCOA3 inh)
CC(C)N1C/C(=C/c2ccsc2)C(=O)/C(=C/c2ccsc2)C1	NR2F2 inh 47 | Gal4-VP16 ctr 38 | COUP-TFII conf 68
Cc1nc2ccc(NC(=O)c3cccs3)cc2c(=O)n1Cc1ccc(Cl)cc1	NR2F2 inh 59 | Gal4-VP16 ctr inactive | COUP-TFII conf 46
COc1cc(OC)cc(-c2cc3nc(C)c(CCC(=O)NCc4ccccc4)c(C)n3n2)c1	NR2F2 inh 58.4, SRC2 inh 77.3 | Gal4-VP16 ctr 28.6 | COUP-TFII conf 47.1
FC(F)(F)Oc1ccc(Cn2ccc3ccc(-c4ccc5ccn(Cc6ccccc6)c5c4)cc32)cc1	none (no result: LRH-1 inv ag, SRC1 inh, Gli-Sufu antag, NCOA3 inh)
CN(Cc1ccc(F)cc1)C(=O)CN1C(=O)C2(OCCCO2)c2ccccc21	none (no result: LRH-1 inv ag, SRC1 inh, Gli-Sufu antag, NCOA3 inh)
CC(C)(C)c1ccc(NC(=O)COc2ccc(-n3ccnc3)cc2)cc1	NR2F2 inh 51 | Gal4-VP16 ctr inactive | COUP-TFII conf 47
CCn1c(SCC(=O)Nc2ccccc2-c2ccccc2)nnc1-c1cnccn1	none (no result: LRH-1 inv ag, SRC1 inh, Gli-Sufu antag, NCOA3 inh)
CCOc1ccccc1OCCN1CCC(Cc2ccccc2)CC1	none
CN(CCO)c1cccc2c1S(=O)(=O)N(Cc1cn(Cc3cccc(F)c3)nn1)Cc1ccccc1O2	none (no result: LRH-1 inv ag, SRC1 inh, Gli-Sufu antag, NCOA3 inh)
O[C@H](COc1cccc(Br)c1)CN1CCC(C(O)(c2ccccc2)c2ccccc2)CC1	none (no result: LRH-1 inv ag, SRC1 inh, Gli-Sufu antag, NCOA3 inh)
Cc1cccc(-c2noc(CCC(=O)NCc3ccco3)n2)c1	none
CCCCCn1c2c(c(=N)c3ccccc31)CCC2	NR2F2 inh 66, Gli-Sufu antag 84 | Gal4-VP16 ctr 14 | COUP-TFII conf 54
CC(=O)C1CCC2C3CCC4=CC(=O)CCC4(C)C3C(O)CC12C (centres undefined)	none (no result: Gli-Sufu antag)
CC(C)Nc1ncnc2ccc(Br)cc12	NR2F2 inh 53, SRC1 inh 66, NCOA3 inh 62 | Gal4-VP16 ctr 19 | COUP-TFII conf 45
CCOC(=O)N1CCN(C(=O)CSCC(=O)Nc2nc(-c3ccc(OC)cc3)cs2)CC1	none
CC1(c2nnnn2C2CCCCC2)CCCC(=O)N1CCc1ccc(O)cc1 (centres undefined)	none (no result: LRH-1 inv ag, SRC1 inh, Gli-Sufu antag, NCOA3 inh)
CCOC(=O)Cn1c2c(c(=N)c3ccccc31)CCC2	none
